Test systems include HCT-15 colon; HT29 colon; SNB-75 CNS; SNB-19 CNS; U251 CNS; PC-3 prostate; SK-MEL-5 melanoma; UACC-62 melanoma; LOX IMVI melanoma; SK-MEL-28 melanoma; EKVX NSCLC; SN12C renal; UO-31 renal; TK-10 renal; ACHN renal; A498 renal; CCRF-CEM leukemia; MOLT-4 leukemia; CAKI-1 renal.
What all share (assay): NCI-60 one-dose screen, 48 h (100 = growth as untreated, 0 = no growth, -100 = all killed)
Conditions in all cases: 10 µM unless noted

The panel holds about 83,000 compounds, 20% with a hit somewhere; the sample as a whole holds those more often.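 48-hour exposure, single concentration, 96-well plates; percent growth endpoint where 0 means no net growth. Active: below 10.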 Values without a mark were called inactive. Calls of active or inactive are those of the source.

For the compound `Cc1cnc(NC(=O)Nc2cc(Br)c(C)cc2OC[C@@H]2CNCCO2)cn1`, the growth with HCT-15 colon was 6.54% (active); with HT29 colon, -6.22% (active); in the experiment on SNB-75 CNS, 26.5%; in the experiment on SNB-19 CNS it was 39.7%; with U251 CNS it was 11.7%; with PC-3 prostate it was 39.7%. In addition, the growth in the experiment on SK-MEL-5 melanoma is -92.2% (active); with UACC-62 melanoma, 12.2%; with LOX IMVI melanoma it was -78% (active); in the experiment with SK-MEL-28 melanoma it was -88.7% (active); in the experiment with EKVX NSCLC, 25.9%; with SN12C renal it was 39.5%. Also, the growth in the experiment on UO-31 renal is -12.3% (active); in the experiment on TK-10 renal, 28.8%; in the experiment with ACHN renal it was 3.08% (active); with A498 renal, 18.1%; in the experiment on CCRF-CEM leukemia, 4.56% (active); in the experiment on MOLT-4 leukemia it was 2.6% (active).
`C/C(=N\NC(=O)Cn1c(-c2ccc(S(C)(=O)=O)cc2)nc2ccccc21)c1ccc(Cl)cc1`: the growth is 87.8% with HCT-15 colon; 98.3% in the experiment with HT29 colon; 81.1% with SNB-75 CNS; 93.4% in the experiment with SNB-19 CNS; 89.7% with U251 CNS; 52.2% with PC-3 prostate. Moreover, the growth in the experiment on SK-MEL-5 melanoma was 91.7%; in the experiment with UACC-62 melanoma, 84.7%; in the experiment on LOX IMVI melanoma, 100%; with SK-MEL-28 melanoma it was 113%; with EKVX NSCLC, 101%; with SN12C renal, 97.4%. Moreover, the growth with UO-31 renal is 66.1%; in the experiment with TK-10 renal, 109%; with ACHN renal, 93.6%; in the experiment on CAKI-1 renal it was 91.9%; in the experiment on CCRF-CEM leukemia, 77%; with MOLT-4 leukemia it was 79.7%.
Take `CCCCN1C(=O)c2cccc3c(-c4ccc5c(c4)ncn5C4CCCCC4)ccc(c23)C1=O`: the growth in the experiment with HCT-15 colon is 106%; with HT29 colon, 84.1%; with SNB-75 CNS, 92.3%; in the experiment on SNB-19 CNS, 106%; in the experiment with U251 CNS it was 98.3%; in the experiment with PC-3 prostate it was 94.3%. The growth with SK-MEL-5 melanoma was 107%; in the experiment with UACC-62 melanoma, 92.8%; with LOX IMVI melanoma it was 102%; in the experiment with SK-MEL-28 melanoma, 117%; with EKVX NSCLC, 99.8%; with SN12C renal it was 105%. Further, the growth in the experiment on UO-31 renal was 82.1%; in the experiment on TK-10 renal it was 102%; with ACHN renal it was 107%; in the experiment with CAKI-1 renal, 93.7%; with CCRF-CEM leukemia it was 113%; with MOLT-4 leukemia, 94.7%.
With `CCCCCCCC12Cc3ccccc3C1=Nc1c(c3ccccc3n1C)C2=O` (stereo not drawn), the growth was 91.7% in the experiment on HCT-15 colon; 58.8% with HT29 colon; 89.2% in the experiment with SNB-75 CNS; 95% with SNB-19 CNS; 88.5% in the experiment on U251 CNS; 78.2% with PC-3 prostate. The growth with SK-MEL-5 melanoma is 90.8%; with UACC-62 melanoma, 74.8%; in the experiment on LOX IMVI melanoma, 87.8%; in the experiment on SK-MEL-28 melanoma, 113%; in the experiment on EKVX NSCLC it was 98.8%; in the experiment on SN12C renal, 92.1%. Besides, the growth was 57.5% in the experiment on UO-31 renal; 102% in the experiment on TK-10 renal; 93.3% in the experiment on ACHN renal; 86.4% in the experiment with A498 renal; 83.6% with CCRF-CEM leukemia; 78.3% in the experiment with MOLT-4 leukemia.
As for `CN1CCN(c2ccc(C(=O)Nc3n[nH]c4ccc(Cc5cc(F)cc(F)c5)cc34)c(NC3CCOCC3)c2)CC1`, the growth with HCT-15 colon is -65.7% (active); in the experiment with HT29 colon, -56.8% (active); in the experiment with SNB-75 CNS, -93.2% (active); in the experiment on SNB-19 CNS, -50.3% (active); in the experiment with U251 CNS, -83.7% (active); in the experiment with PC-3 prostate it was -12.3% (active). Moreover, the growth in the experiment on SK-MEL-5 melanoma was -96.5% (active); with UACC-62 melanoma, -78.4% (active); in the experiment on LOX IMVI melanoma, -89.7% (active); in the experiment with SK-MEL-28 melanoma it was -87% (active); with EKVX NSCLC, 8.7% (active); in the experiment on SN12C renal it was -6.17% (active). The growth in the experiment with UO-31 renal is -90.7% (active); in the experiment with TK-10 renal it was -5.76% (active); with ACHN renal, -7.72% (active); in the experiment with CAKI-1 renal it was -80.7% (active); in the experiment with CCRF-CEM leukemia, 1.8% (active); in the experiment with MOLT-4 leukemia, -20.4% (active).
In the case of `Cc1cc(NCC(=O)Nc2ccc(-c3nc4ccccc4s3)cc2)no1`, the growth in the experiment with HCT-15 colon was 90.7%; in the experiment with HT29 colon, 105%; in the experiment with SNB-75 CNS it was 111%; in the experiment on SNB-19 CNS it was 96.5%; in the experiment on U251 CNS, 88.1%; with PC-3 prostate, 96.6%. For the same compound, the growth in the experiment with SK-MEL-5 melanoma is 87.7%; in the experiment on UACC-62 melanoma, 86.5%; in the experiment with LOX IMVI melanoma, -42.7% (active); with SK-MEL-28 melanoma, 110%; in the experiment on EKVX NSCLC, 108%; with SN12C renal, 102%. In addition, the growth in the experiment with UO-31 renal is 77%; with TK-10 renal, 92.1%; in the experiment with CAKI-1 renal it was 104%; in the experiment with A498 renal it was 89.7%; with CCRF-CEM leukemia, 53.7%.
As for `NC[C@@](O)(c1ccc(Cl)cc1)c1ccc(-c2cn[nH]c2)cc1`, the growth is 9.55% (active) in the experiment with HCT-15 colon; 1.46% (active) in the experiment on HT29 colon; -6.12% (active) in the experiment with SNB-75 CNS; 30.6% with SNB-19 CNS; 19.1% in the experiment with U251 CNS; 40.1% in the experiment on PC-3 prostate. Moreover, the growth was 39.3% with SK-MEL-5 melanoma; -2.01% (active) with UACC-62 melanoma; 7.1% (active) in the experiment with LOX IMVI melanoma; 3.21% (active) in the experiment with SK-MEL-28 melanoma; 27.1% with EKVX NSCLC; 29.3% in the experiment on SN12C renal. The growth in the experiment with UO-31 renal was -13.6% (active); in the experiment on TK-10 renal it was 5.87% (active); in the experiment with ACHN renal it was 11.6%; with A498 renal it was -2.12% (active); in the experiment with CCRF-CEM leukemia, 15.8%; in the experiment with MOLT-4 leukemia, 13.2%.
On to `COc1cccc(Nc2ncnn3ccc(CN4CC[C@@H](N)[C@H](O)C4)c23)c1`, for which the growth is 28.7% in the experiment with HCT-15 colon; 27.1% in the experiment on HT29 colon; -44.6% (active) in the experiment on SNB-75 CNS; 43.1% in the experiment on SNB-19 CNS; 63.2% in the experiment with U251 CNS; 56.3% in the experiment on PC-3 prostate. For the same compound, the growth was 76.2% with SK-MEL-5 melanoma; 93.4% in the experiment on UACC-62 melanoma; 35.3% with LOX IMVI melanoma; 89.7% with SK-MEL-28 melanoma; 23.8% in the experiment with EKVX NSCLC; 18.9% in the experiment on SN12C renal. Further, the growth in the experiment on UO-31 renal is -34.3% (active); in the experiment with TK-10 renal, -35.3% (active); with ACHN renal, 2.8% (active); in the experiment with CAKI-1 renal it was -13.5% (active); in the experiment on CCRF-CEM leukemia it was 66.2%; in the experiment with MOLT-4 leukemia it was 17.6%.

Source of the values: PubChem BioAssay (NCI).
